The text below walks through data of PubChem BioAssay (NCATS).

Test [1] is described as follows: Cellular Toxicity (caspase-3) H-4-II-E (AID 663). Also: potency is read from the fitted curve at half-maximal effect.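 As to caspase-3 activation: cells exposed to compound for 16 hr before readout; 0% = DMSO basal and 100% = 100 µM tamoxifen.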 Conditions: Potency: caspase-3 activation. The gist of the method:
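H-4-II-E rat hepatoma, 1500 cells/well, 5 hr settle at 37 °C; compound 16 hr, 37 °C, complete medium; Caspase-Glo 3/7, 20 min RT; luminescence. DMSO = 0%, 100 uM tamoxifen = 100%; Hill-equation AC50.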

The nature of test [2]: Cellular Toxicity (caspase-3) Hek293 (AID 664).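 Also: cells exposed to compound for 16 h at 37 °C before readout.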 The method, boiled down: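 Concentration-response qHTS: caspase 3/7 activation measured by luminescent aminoluciferin substrate cleavage after 16 h compound exposure of Hek 293 cells. AC50 from Hill equation, with DMSO as basal and 100 uM tamoxifen as 100%.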
Test [3] is described as follows: Cellular Toxicity (caspase-3) N2a (AID 665).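 Also: compound exposure lasted 16 h at 37 °C before readout.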 Also: potency is read from the fitted curve at half-maximal effect. Conditions: Potency: caspase-3 activation. The gist of the method: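 Caspase-3/7 activation measured as luminescence from Caspase-Glo reagent (1 h, room temperature) after 16 h compound exposure of mouse N2a cells. AC50 values from Hill-equation concentration-response, scaled between DMSO and 10 uM staurosporine.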
Test [4] in a line: Cellular Toxicity (caspase-3) NIH 3T3 (AID 666). Also: potency is read from the fitted curve at half-maximal effect.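 As to caspase-3 activation: 0% = DMSO basal and 100% = 100 µM tamoxifen stimulation.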 The gist of the method:
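Caspase-Glo 3/7 luminescence reported caspase activation in 1000 NIH 3T3 cells/well after 16 h compound exposure at 37 C. DMSO set basal and 100 uM tamoxifen set 100% stimulation; concentration-response modeled with the Hill equation for AC50.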

Test [5] in a line: Cellular Toxicity (caspase-3) Renal Proximal Tubule (AID 667).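 Also: cells exposed to compound for 16 hours at 37 °C before detection; 0% = DMSO basal and 100% = 10 µM staurosporine.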 The method, boiled down: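 Luminescent caspase 3/7 signal from peptide-aminoluciferin cleavage measures apoptosis in freshly isolated rat kidney proximal tubule cells after 16 h compound exposure. Concentration-response data are normalized to DMSO and 10 uM staurosporine, and AC50 values come from Hill equation fits.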

In test [6] the target is Cytochrome P450 3A4 (Homo sapiens) (UniProt P08684). Description: qHTS Assay for Inhibitors and Substrates of Cytochrome P450 3A4 (AID 884). Also: nearly all actives have a fitted effect of over 50% in size. Also: potency is read from the fitted curve at half-maximal effect. As to activity change, negative = inhibition: series mostly up to about 57 µM; % is scaled to controls: 0 for no effect and ±100 for the full control effect. The method, boiled down: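 Luminescent readout of luciferin produced by CYP3A4 (20 nM) dealkylation of Luciferin-PPXE, 25 uM (its KM). NADPH-driven reaction ran 60 min at RT after 10 min compound preincubation; data scaled to 57 uM ketoconazole as 100% inhibition.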

Test [7] has as its target Guanine nucleotide-binding protein G(i) subunit alpha-1 (Homo sapiens) (UniProt P63096). Kind of test: qHTS Assay for Inhibitors of RGS12 GoLoco Motif Activity (Green Fluorophore) (AID 879).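 Also: 0% = labeled peptide with Gαi1 and full inhibition = labeled peptide alone without protein; negative values mean loss of peptide binding seen as reduced polarization.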 The gist of the method:
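A drop in FITC polarization marked displacement of the FITC-tagged RGS12 GoLoco peptide (10 nM) from Gαi1 (50 nM). Compounds were incubated 10 min at room temperature in Tris pH 7.5 buffer containing 150 mM NaCl, 0.1 mM GDP and 0.05% NP40; unlabeled peptide titration served as control.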

For test [8], the target named is Cytochrome P450 2C9 (Homo sapiens) (UniProt P11712). Description: qHTS Assay for Inhibitors and Substrates of Cytochrome P450 2C9 (AID 883). Also: nearly all actives have a fitted effect of over 60% in size. Also: potency is read from the fitted curve at half-maximal effect. As to activity change, negative = inhibition: % is scaled to controls: 0 for no effect and ±100 for the full control effect. The gist of the method:
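10nM CYP2C9 + 100uM Luciferin-H (=KM), 25mM KPO4; cpd 10 min 37C; NADPH regen, 60 min 37C; stop/detect with P450 Glo-Buffer 20 min; luminescence. Norm. to 57uM sulphaphenazole as full inhibition.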

The target of test [9] is Cytochrome P450 2D6 (Homo sapiens) (UniProt P10635). Kind of test: qHTS Assay for Inhibitors and Substrates of Cytochrome P450 2D6 (AID 891). Also: nearly all actives have a fitted effect of over 60% in size. Also: potency is read from the fitted curve at half-maximal effect.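 As to activity change, negative = inhibition: luciferin methyl ether substrate demethylated by CYP2D6 with NADPH regeneration; % is scaled to controls: 0 for no effect and ±100 for the full control effect.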 The method, boiled down:
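Luminescent read-out of luciferin formed by 5 nM human CYP2D6 demethylating 30 uM Luciferin-ME EGE (Km level) over 60 min at room temperature after NADPH regeneration addition. Data normalized to full inhibition by 1.43 uM quinidine.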

The nature of test [10]: qHTS Assay for Identification of Small Molecule Antagonists for NFkB Signaling Pathway (AID 895; active = well fitted inhibition curve with a large enough effect in the signal ratio, with a control signal flat, not every such curve was filed as active; the % refers to the signal ratio; also: potency is read from the fitted curve at half-maximal effect). The method, boiled down: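 ME-180 NFkB-bla cells (beta-lactamase under NFkB response element), plated overnight, treated with compound then 10 pM TNF alpha (about EC50) for 5 hrs at 37 C. LiveBLAzer FRET read at 460/530 nm emission, 405 nm excitation.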

Unmarked numbers belong to inactive results. Inconclusive results are not listed. Calls of active or inactive are those of the source. Unless noted, calls follow the shape of the dose curve; as a rule, active = well fitted curve in the direction sought with a large enough effect; inconclusive = small, poorly fitted or top-dose-only effect, or another doubt; inactive = no such curve, though single readings can be large; an effect the other way counts as inactive or inconclusive. Numbered stars: 1 amine (or outer) side, 2 acyl side, 3 side chain; on linkers, the order of the positions; unused ones are H or OH. Bridge positions count the residues as written; N and C are the ends. Square brackets hold non-standard residues; d marks the D form. Peptide text beside a SMILES is read from it. I, II: the chains in the order shown. Actinocin(9to1) = Cc1c2oc3c(C)ccc(C(=O)[*:1])c3nc-2c(C(=O)[*:2])c(N)c1=O; NMeV = CN[C@H](C(=O)O)C(C)C; Sar = CNCC(=O)O

Sequence of Cytochrome P450 2D6 (Homo sapiens) (P10635 whole entry, looked up): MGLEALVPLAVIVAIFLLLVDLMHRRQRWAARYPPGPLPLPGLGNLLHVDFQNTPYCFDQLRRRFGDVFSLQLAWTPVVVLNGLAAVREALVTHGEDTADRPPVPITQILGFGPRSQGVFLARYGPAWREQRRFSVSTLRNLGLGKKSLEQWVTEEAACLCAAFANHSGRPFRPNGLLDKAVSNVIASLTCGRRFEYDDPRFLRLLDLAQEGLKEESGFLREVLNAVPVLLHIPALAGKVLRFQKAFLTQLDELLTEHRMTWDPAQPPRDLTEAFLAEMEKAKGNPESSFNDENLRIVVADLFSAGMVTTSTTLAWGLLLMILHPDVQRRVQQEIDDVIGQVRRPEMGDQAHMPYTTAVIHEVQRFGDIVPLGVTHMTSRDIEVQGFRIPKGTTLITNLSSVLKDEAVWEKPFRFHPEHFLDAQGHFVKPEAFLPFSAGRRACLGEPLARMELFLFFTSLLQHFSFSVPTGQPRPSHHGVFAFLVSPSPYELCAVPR
Sequence of Guanine nucleotide-binding protein G(i) subunit alpha-1 (Homo sapiens) (P63096 whole entry, looked up): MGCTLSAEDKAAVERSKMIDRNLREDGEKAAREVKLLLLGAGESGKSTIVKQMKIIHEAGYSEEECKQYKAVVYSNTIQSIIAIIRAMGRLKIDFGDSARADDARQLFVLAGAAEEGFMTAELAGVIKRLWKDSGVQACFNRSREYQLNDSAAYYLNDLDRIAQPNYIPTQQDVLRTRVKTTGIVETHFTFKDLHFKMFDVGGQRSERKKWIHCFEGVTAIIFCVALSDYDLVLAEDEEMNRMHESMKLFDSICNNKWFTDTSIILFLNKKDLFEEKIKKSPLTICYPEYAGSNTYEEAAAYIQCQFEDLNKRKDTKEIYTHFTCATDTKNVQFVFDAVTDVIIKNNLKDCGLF
Sequence of Cytochrome P450 3A4 (Homo sapiens) (P08684 whole entry, looked up): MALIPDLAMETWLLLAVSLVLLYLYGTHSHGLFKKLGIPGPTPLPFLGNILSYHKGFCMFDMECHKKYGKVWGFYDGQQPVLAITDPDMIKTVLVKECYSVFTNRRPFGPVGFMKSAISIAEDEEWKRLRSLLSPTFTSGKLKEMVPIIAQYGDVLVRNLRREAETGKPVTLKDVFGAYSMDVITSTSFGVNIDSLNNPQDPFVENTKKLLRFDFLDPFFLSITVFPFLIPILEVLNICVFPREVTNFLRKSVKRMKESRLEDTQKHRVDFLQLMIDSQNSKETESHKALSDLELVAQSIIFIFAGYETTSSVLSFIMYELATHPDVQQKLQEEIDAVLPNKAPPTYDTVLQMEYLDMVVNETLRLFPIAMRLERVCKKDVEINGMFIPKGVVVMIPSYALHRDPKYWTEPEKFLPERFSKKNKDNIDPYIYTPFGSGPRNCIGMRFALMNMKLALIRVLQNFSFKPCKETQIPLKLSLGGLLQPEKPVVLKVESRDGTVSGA
Sequence of Cytochrome P450 2C9 (Homo sapiens) (P11712 whole entry, looked up): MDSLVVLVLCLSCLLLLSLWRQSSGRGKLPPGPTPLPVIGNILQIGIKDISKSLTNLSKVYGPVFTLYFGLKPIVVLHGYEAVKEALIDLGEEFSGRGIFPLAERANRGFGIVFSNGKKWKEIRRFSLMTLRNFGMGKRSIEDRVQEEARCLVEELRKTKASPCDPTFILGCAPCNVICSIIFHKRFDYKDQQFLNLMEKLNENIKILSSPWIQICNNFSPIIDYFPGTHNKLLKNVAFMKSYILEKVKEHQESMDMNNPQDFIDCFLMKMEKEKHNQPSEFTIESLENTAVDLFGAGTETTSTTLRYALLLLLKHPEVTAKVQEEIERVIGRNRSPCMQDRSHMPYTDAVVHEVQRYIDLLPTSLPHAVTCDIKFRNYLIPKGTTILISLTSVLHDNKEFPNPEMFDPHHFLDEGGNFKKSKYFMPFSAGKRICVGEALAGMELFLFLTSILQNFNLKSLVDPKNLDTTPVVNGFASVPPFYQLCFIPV

As to `O=C(O)CCCCC(=O)O`, the Potency entry in test [1], in test [3], in test [4] and in test [6] was “inactive” in each case. Besides, the compound was classed as inactive in [2] and in [5].

As for `CCCn1c(=O)[nH]c(=O)c2[nH]cnc21`, in test [7], the result was inactive. Further, the Potency entry in test [8], in test [6] and in test [9] was “inactive” throughout.

Turning to `C[N+]1(CCCCC[N+]2(C)CCCC2)CCCC1`, the outcome in test [7] was inactive.

As for `CNCCC=C1c2ccccc2CCc2ccccc21`, the result in test [7] was inactive. Further, in [8], the activity change, negative = inhibition was -6.44% [at 11.4 µM]. The Potency in [9] was 3.16 µM (active).

In the case of `Oc1cc(O)c2c(c1)O[C@H](c1ccc(O)c(O)c1)[C@H](O)C2`, the compound was classed as inactive in [7].

For the compound `O=C1CCC(c2ccc(-n3ccnc3)cc2)=NN1`, the outcome in test [7] was inactive. In addition, the figures for the Potency in test [6] and in [9] were 1.58 µM (active) and 2.51 µM (active), respectively.

For `Nc1cc(Cl)c(NC2=NCCN2)c(Cl)c1`, the call in test [7] was inactive.

For the compound `C=CCc1ccc(O)c(OC)c1`, the Potency result in [1], in test [3] and in test [4] was “inactive” each time. Further, the compound was classed as inactive in [2] and in [5].

`CC(C)COC(=O)OCN1C(=O)CN(CCN2CC(=O)N(COC(=O)OCC(C)C)C(=O)C2)CC1=O`: in test [7], the result was inactive.

Turning to `CC/C(=C(/CC)c1ccc(O)cc1)c1ccc(O)cc1`, the Potency result in test [1], in test [3] and in [4] was “inactive” in each case. Besides, the compound was called inactive in test [2] and in [5].

As to `NC(=NCCCCCCN=C(N)/N=C(\N)Nc1ccc(Cl)cc1)/N=C(\N)Nc1ccc(Cl)cc1`, the Potency entry in test [1], in [3] and in test [4] was “inactive” in each case. Moreover, the call in test [2] and in [5] was inactive. Also, the Potency in test [9] is 7.94 µM (active).

For `CN1[C@@H]2CC[C@H]1CC(OC(=O)c1c[nH]c3ccccc13)C2` (stereo partly specified), the call in test [7] was inactive.

`CC(=O)Oc1ccc(C(c2ccc(OC(C)=O)cc2)c2ccccn2)cc1`: the Potency result in test [1], in [3] and in [4] was “inactive” throughout. In addition, the compound was classed as inactive in [2] and in test [5].

For the compound `C=C(CC)C(=O)c1ccc(OCC(=O)O)c(Cl)c1Cl`, the Potency entry in [1], in test [3], in [4] and in [6] was “inactive” each time. The call in test [2] and in test [5] was inactive. Besides, the Potency in test [8] is 0.631 µM (active).

As for `CCCC1O[C@@H]2C[C@H]3[C@@H]4CCC5=CC(=O)C=C[C@]5(C)[C@H]4[C@@H](O)C[C@]3(C)[C@]2(C(=O)CO)O1` (stereo partly specified), in test [7], the compound was called inactive.

Turning to `CN(C)/N=N/c1nc[nH]c1C(N)=O`, the Potency result in test [1], in test [3], in [4] and in [6] was “inactive” throughout. The call in test [2] and in test [5] was inactive.

Turning to `Oc1ccc(Cl)cc1Sc1cc(Cl)ccc1O`, the Potency result in test [1], in [3] and in test [4] was “inactive” in each case. The call in [2] and in test [5] was inactive.

For the compound `COc1cccc2c1C(=O)c1c(O)c3c(c(O)c1C2=O)C[C@@](O)(C(C)=O)C[C@@H]3O[C@H]1C[C@H](N)[C@H](O)[C@H](C)O1`, the Potency in [1] was 12.6 µM (active); in [3], 3.98 µM (active); in [4], 31.6 µM (active). Besides, in [9], the Potency entry was “inactive”.

As to `COc1cc(-c2ccc(=O)[nH]n2)ccc1OC(F)F`, the outcome in test [7] was inactive. Further, the Potency result in [6] and in test [9] was “inactive” throughout.

As for `Oc1c(Cl)cc(Cl)cc1Sc1cc(Cl)cc(Cl)c1O`, the Potency result in [1], in [3] and in [4] was “inactive” throughout. Besides, in [5], the outcome was inactive.

Take `Oc1c(I)cc(Cl)c2cccnc12`: the Potency entry in test [1] and in test [3] was “inactive” throughout. The compound was called inactive in [2] and in test [5]. Moreover, in test [4], the Potency is 12.6 µM (active).

Turning to `O=C1OC(c2ccc(O)cc2)(c2ccc(O)cc2)c2ccccc21`, the Potency entry in [1], in test [3] and in test [4] was “inactive” in each case. Also, the outcome in [2] and in test [5] was inactive.

`COC1=CC(=O)C[C@@H](C)[C@]12Oc1c(Cl)c(OC)cc(OC)c1C2=O`: the Potency result in [1], in test [3] and in test [4] was “inactive” throughout. Moreover, the compound was classed as inactive in test [2] and in test [5].

As for `COc1cccc2c1C(=O)c1c(O)c3c(c(O)c1C2=O)C[C@@](O)(C(=O)CO)C[C@@H]3O[C@H]1C[C@H](N)[C@H](O)[C@H](C)O1`, the Potency is 31.6 µM (active) in [1], 3.16 µM (active) in test [3] and 0.398 µM (active) in [4]. In addition, the compound was classed as inactive in test [2] and in test [5].

In the case of `O=C(O)c1cc2cc(Cc3cccnc3)ccc2o1`, in [7], the outcome was inactive. Further, in test [6], the Potency entry was “inactive”.

`Oc1ccc(O)cc1`: the call in [2], in [5] and in test [7] was inactive. Besides, the Potency entry in [3], in test [8] and in [9] was “inactive” each time. In addition, in test [10], the Potency was 10 µM (active).

For `Nc1ccc(C(=O)O)cc1`, the Potency result in [1], in test [3], in test [4] and in test [6] was “inactive” in each case. Besides, the compound was classed as inactive in test [2] and in test [5].

As for `CC(C)NC[C@@H](O)COc1cccc2ccccc12`, the compound was classed as inactive in test [7]. The Potency result in [6] was “inactive”.

In the case of `C[C@]12CC[C@@H]3c4ccc(O)cc4CC[C@H]3[C@@H]1CC[C@@H]2O`, the Potency entry in [1], in test [3], in [4] and in test [6] was “inactive” each time. Moreover, the result in test [2], in test [5] and in test [7] was inactive.

`CC(=O)O[C@]1(C(C)=O)CC[C@H]2[C@@H]3C[C@H](C)C4=CC(=O)CC[C@]4(C)[C@H]3CC[C@@]21C`: the Potency entry in test [1], in test [3] and in test [4] was “inactive” each time. Further, the compound was classed as inactive in test [5]. For the same compound, the Potency in test [6] was 15.8 µM (active).

With `CC(O)C(=O)O` (stereo unspecified), the Potency entry in test [1], in test [3], in [4] and in [6] was “inactive” in each case. The compound was called inactive in [2] and in [5].

In the case of `Cc1c2oc3c(C)ccc(C(=O)N[C@@H]4C(=O)N[C@H](C(C)C)C(=O)N5CCC[C@H]5C(=O)N(C)CC(=O)N(C)[C@@H](C(C)C)C(=O)O[C@@H]4C)c3nc-2c(C(=O)N[C@@H]2C(=O)N[C@H](C(C)C)C(=O)N3CCC[C@H]3C(=O)N(C)CC(=O)N(C)[C@@H](C(C)C)C(=O)O[C@@H]2C)c(N)c1=O` (I: T[dV]P[Sar][NMeV] / II: T[dV]P[Sar][NMeV]; ester I:1-I:C, II:1-II:C; linker I:N-II:N via Actinocin(9to1)), the results for the Potency in [1], in [3] and in test [4] were 0.126 µM (active), 0.00794 µM (active) and 0.0251 µM (active), respectively. Besides, the outcome in test [2] was inactive.
